Test results taken from the supplement of paper PMC9492666.
Where a name gives a salt, the structure may show the parent alone.

system: HCC1937; assay: relative cell viability, compound + RSL3, vs DMSO (fraction of DMSO control); higher = less growth inhibition; settings: 72 h
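Further: breast cancer cell viability read out with the CCK-8 kit after co-treatment of each compound with the ferroptosis inducer RSL3.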

Row | Compound | relative cell viability
1 | O=C(NCCN1CCC2(CC1)C(=O)NCN2c1ccccc1)c1ccc2ccccc2c1 + COC(=O)c1ccc([C@H]2c3[nH]c4ccccc4c3C[C@H](C(=O)OC)N2C(=O)CCl)cc1 [RSL3] | 0.229
2 | C[C@]12CC[C@@H](O)C[C@@H]1CC[C@@H]1[C@@H]2CC[C@]2(C)C(=O)CC[C@@H]12 [Androsterone] + COC(=O)c1ccc([C@H]2c3[nH]c4ccccc4c3C[C@H](C(=O)OC)N2C(=O)CCl)cc1 [RSL3] | 0.919
3 | COc1ccc(CN2CCNCC2)c(OC)c1OC [Trimetazidine dihydrochloride] + COC(=O)c1ccc([C@H]2c3[nH]c4ccccc4c3C[C@H](C(=O)OC)N2C(=O)CCl)cc1 [RSL3] | 0.782
4 | CCC1=N[C@H]2C[C@@]3(C(=O)N(OC)c4ccccc43)[C@H]3CC1[C@@H]2CO3 [Humantenmine] + COC(=O)c1ccc([C@H]2c3[nH]c4ccccc4c3C[C@H](C(=O)OC)N2C(=O)CCl)cc1 [RSL3] | 0.585
5 | CCc1c(C(=O)C(N)=O)c2c(OCC(=O)O)cccc2n1Cc1ccccc1 [Varespladib] + COC(=O)c1ccc([C@H]2c3[nH]c4ccccc4c3C[C@H](C(=O)OC)N2C(=O)CCl)cc1 [RSL3] | 0.449
6 | O=C(Oc1ccc([N+](=O)[O-])cc1)N1CCC(C(O)(c2ccc3c(c2)OCO3)c2ccc3c(c2)OCO3)CC1 + COC(=O)c1ccc([C@H]2c3[nH]c4ccccc4c3C[C@H](C(=O)OC)N2C(=O)CCl)cc1 [RSL3] | 0.483
7 | C[C@@H]1C(=O)O[C@H]2[C@H](O)[C@@]34O[C@@H]5OC(=O)[C@H](O)[C@@]56[C@H](C(C)(C)C)[C@H](O)C(OC3=O)[C@]64[C@@]12O (stereo not given in full) [Ginkgolide C] + COC(=O)c1ccc([C@H]2c3[nH]c4ccccc4c3C[C@H](C(=O)OC)N2C(=O)CCl)cc1 [RSL3] | 0.699
8 | O=C(Oc1ccc([N+](=O)[O-])cc1)N1CCN(Cc2cccc(Oc3ccccc3)c2)CC1 + COC(=O)c1ccc([C@H]2c3[nH]c4ccccc4c3C[C@H](C(=O)OC)N2C(=O)CCl)cc1 [RSL3] | 0.673
9 | C[C@@]12C[C@@H](c3ccoc3)OC(=O)[C@@H]1CC[C@]1(C)[C@H]2[C@@H]2C=C[C@@]1(O)C(=O)O2 [Columbin] + COC(=O)c1ccc([C@H]2c3[nH]c4ccccc4c3C[C@H](C(=O)OC)N2C(=O)CCl)cc1 [RSL3] | 0.564
10 | C/C=C/c1cc(OC)c(OC)cc1OC [alpha-Asarone] + COC(=O)c1ccc([C@H]2c3[nH]c4ccccc4c3C[C@H](C(=O)OC)N2C(=O)CCl)cc1 [RSL3] | 0.452
11 | O=C1C=CC[C@@H]2[C@H]3CCCN4CCC[C@@H](CN12)[C@@H]34 [Sophocarpine] + COC(=O)c1ccc([C@H]2c3[nH]c4ccccc4c3C[C@H](C(=O)OC)N2C(=O)CCl)cc1 [RSL3] | 0.621
12 | O=C(CBr)c1ccc(O)cc1 [PTP Inhibitor I] + COC(=O)c1ccc([C@H]2c3[nH]c4ccccc4c3C[C@H](C(=O)OC)N2C(=O)CCl)cc1 [RSL3] | 0.674
13 | CC(C)=CCC[C@](C)(O)[C@H]1CC[C@]2(C)[C@@H]1[C@H](O)C[C@@H]1[C@@]3(C)CC[C@H](O)C(C)(C)[C@@H]3[C@@H](O[C@@H]3O[C@H](CO)[C@@H](O)[C@H](O)[C@H]3O)C[C@]12C [Ginsenoside Rh1] + COC(=O)c1ccc([C@H]2c3[nH]c4ccccc4c3C[C@H](C(=O)OC)N2C(=O)CCl)cc1 [RSL3] | 0.654
14 | NNC(=O)c1nn(Cc2ccc(Cl)cc2Cl)c2ccccc12 [Adjudin] + COC(=O)c1ccc([C@H]2c3[nH]c4ccccc4c3C[C@H](C(=O)OC)N2C(=O)CCl)cc1 [RSL3] | 0.557
15 | Cc1cc(SCc2sc(-c3ccc(C(F)(F)F)c(F)c3)nc2C)ccc1OCC(=O)O + COC(=O)c1ccc([C@H]2c3[nH]c4ccccc4c3C[C@H](C(=O)OC)N2C(=O)CCl)cc1 [RSL3] | 0.59

system: MDA-MB-231; assay: as above; settings: 72 h

Row | Compound | relative cell viability
16 | O=C(NCCN1CCC2(CC1)C(=O)NCN2c1ccccc1)c1ccc2ccccc2c1 + COC(=O)c1ccc([C@H]2c3[nH]c4ccccc4c3C[C@H](C(=O)OC)N2C(=O)CCl)cc1 [RSL3] | 0.51
17 | C[C@]12CC[C@@H](O)C[C@@H]1CC[C@@H]1[C@@H]2CC[C@]2(C)C(=O)CC[C@@H]12 [Androsterone] + COC(=O)c1ccc([C@H]2c3[nH]c4ccccc4c3C[C@H](C(=O)OC)N2C(=O)CCl)cc1 [RSL3] | 0.658
18 | COc1ccc(CN2CCNCC2)c(OC)c1OC [Trimetazidine dihydrochloride] + COC(=O)c1ccc([C@H]2c3[nH]c4ccccc4c3C[C@H](C(=O)OC)N2C(=O)CCl)cc1 [RSL3] | 0.607
19 | CCC1=N[C@H]2C[C@@]3(C(=O)N(OC)c4ccccc43)[C@H]3CC1[C@@H]2CO3 [Humantenmine] + COC(=O)c1ccc([C@H]2c3[nH]c4ccccc4c3C[C@H](C(=O)OC)N2C(=O)CCl)cc1 [RSL3] | 0.679
20 | CCc1c(C(=O)C(N)=O)c2c(OCC(=O)O)cccc2n1Cc1ccccc1 [Varespladib] + COC(=O)c1ccc([C@H]2c3[nH]c4ccccc4c3C[C@H](C(=O)OC)N2C(=O)CCl)cc1 [RSL3] | 0.574
21 | O=C(Oc1ccc([N+](=O)[O-])cc1)N1CCC(C(O)(c2ccc3c(c2)OCO3)c2ccc3c(c2)OCO3)CC1 + COC(=O)c1ccc([C@H]2c3[nH]c4ccccc4c3C[C@H](C(=O)OC)N2C(=O)CCl)cc1 [RSL3] | 0.618
22 | C[C@@H]1C(=O)O[C@H]2[C@H](O)[C@@]34O[C@@H]5OC(=O)[C@H](O)[C@@]56[C@H](C(C)(C)C)[C@H](O)C(OC3=O)[C@]64[C@@]12O (stereo not given in full) [Ginkgolide C] + COC(=O)c1ccc([C@H]2c3[nH]c4ccccc4c3C[C@H](C(=O)OC)N2C(=O)CCl)cc1 [RSL3] | 0.692
23 | O=C(Oc1ccc([N+](=O)[O-])cc1)N1CCN(Cc2cccc(Oc3ccccc3)c2)CC1 + COC(=O)c1ccc([C@H]2c3[nH]c4ccccc4c3C[C@H](C(=O)OC)N2C(=O)CCl)cc1 [RSL3] | 0.473
24 | C[C@@]12C[C@@H](c3ccoc3)OC(=O)[C@@H]1CC[C@]1(C)[C@H]2[C@@H]2C=C[C@@]1(O)C(=O)O2 [Columbin] + COC(=O)c1ccc([C@H]2c3[nH]c4ccccc4c3C[C@H](C(=O)OC)N2C(=O)CCl)cc1 [RSL3] | 0.642
25 | C/C=C/c1cc(OC)c(OC)cc1OC [alpha-Asarone] + COC(=O)c1ccc([C@H]2c3[nH]c4ccccc4c3C[C@H](C(=O)OC)N2C(=O)CCl)cc1 [RSL3] | 0.541
26 | O=C1C=CC[C@@H]2[C@H]3CCCN4CCC[C@@H](CN12)[C@@H]34 [Sophocarpine] + COC(=O)c1ccc([C@H]2c3[nH]c4ccccc4c3C[C@H](C(=O)OC)N2C(=O)CCl)cc1 [RSL3] | 0.502
27 | O=C(CBr)c1ccc(O)cc1 [PTP Inhibitor I] + COC(=O)c1ccc([C@H]2c3[nH]c4ccccc4c3C[C@H](C(=O)OC)N2C(=O)CCl)cc1 [RSL3] | 0.577
28 | CC(C)=CCC[C@](C)(O)[C@H]1CC[C@]2(C)[C@@H]1[C@H](O)C[C@@H]1[C@@]3(C)CC[C@H](O)C(C)(C)[C@@H]3[C@@H](O[C@@H]3O[C@H](CO)[C@@H](O)[C@H](O)[C@H]3O)C[C@]12C [Ginsenoside Rh1] + COC(=O)c1ccc([C@H]2c3[nH]c4ccccc4c3C[C@H](C(=O)OC)N2C(=O)CCl)cc1 [RSL3] | 0.679
29 | NNC(=O)c1nn(Cc2ccc(Cl)cc2Cl)c2ccccc12 [Adjudin] + COC(=O)c1ccc([C@H]2c3[nH]c4ccccc4c3C[C@H](C(=O)OC)N2C(=O)CCl)cc1 [RSL3] | 0.45
30 | Cc1cc(SCc2sc(-c3ccc(C(F)(F)F)c(F)c3)nc2C)ccc1OCC(=O)O + COC(=O)c1ccc([C@H]2c3[nH]c4ccccc4c3C[C@H](C(=O)OC)N2C(=O)CCl)cc1 [RSL3] | 0.668
